Among the test systems are DU-145 prostate; K-562 leukemia; MALME-3M melanoma; MDA-MB-231 breast; RXF 393 renal; SF-268 CNS; SF-295 CNS; SF-539 CNS; UACC-257 melanoma; M14 melanoma; HCT-15 colon; HT29 colon; SNB-75 CNS; SNB-19 CNS; U251 CNS; PC-3 prostate; SK-MEL-5 melanoma; UACC-62 melanoma; LOX IMVI melanoma; SK-MEL-28 melanoma.
Assay in all cases: NCI-60 one-dose screen, 48 h (100 = growth as untreated, 0 = no growth, -100 = all killed)
Holding throughout (settings): 10 µM unless noted

This is part of a sample that, as a whole, favours compounds with a hit. Of some 83,000 tested, about 20% had one in any assay.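 Compound tested at a single concentration for 48 hours in 96-well plates; a percent growth value below 10 was scored as active.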 Values without a mark were called inactive. Calls of active or inactive are those of the source.

With `COc1cc2c(cc1OCCCN1CCN(CCCOc3cc4c(cc3OC)C(=O)N3CC(F)(F)C[C@H]3C=N4)CC1)N=C[C@@H]1CC(F)(F)CN1C2=O`, the growth in the experiment on DU-145 prostate is 16.3%; with K-562 leukemia it was 36.5%; with MALME-3M melanoma, 89%; with MDA-MB-231 breast it was 85.3%; with RXF 393 renal, 86.2%; in the experiment on SF-268 CNS, 14.6%. Besides, the growth with SF-295 CNS was 30.6%; in the experiment with SF-539 CNS it was 51%; with UACC-257 melanoma, 85.3%; with M14 melanoma, 70.2%; in the experiment on HCT-15 colon, 101%; in the experiment on HT29 colon, 60.1%. In addition, the growth in the experiment on SNB-75 CNS was 2.55% (active); in the experiment on SNB-19 CNS, 47.2%; in the experiment with U251 CNS it was 7.49% (active); in the experiment with PC-3 prostate, 68.5%; in the experiment with SK-MEL-5 melanoma it was 20.6%; in the experiment on UACC-62 melanoma, 76.2%. In addition, the growth is 12% in the experiment on LOX IMVI melanoma and 99.3% with SK-MEL-28 melanoma.

For the compound `COc1cc(-c2csc(NC(=O)c3ccc(N4CCOCC4)c(C(F)(F)F)c3)n2)cc(OC)c1OC`, the growth is 53.4% with DU-145 prostate; 18.9% in the experiment on K-562 leukemia; 29.3% in the experiment with MALME-3M melanoma; 71.4% in the experiment on MDA-MB-231 breast; 62% in the experiment with RXF 393 renal; 40% in the experiment with SF-268 CNS. The growth is 21.9% with SF-295 CNS; 49.6% with SF-539 CNS; 26.6% in the experiment on UACC-257 melanoma; 12.9% with M14 melanoma; 11% with HCT-15 colon; 43.2% with HT29 colon. Further, the growth in the experiment on SNB-75 CNS was 57.2%; in the experiment on SNB-19 CNS it was 62.6%; with U251 CNS, 47.3%; in the experiment with PC-3 prostate it was 11%; in the experiment on SK-MEL-5 melanoma, -6.45% (active); in the experiment with UACC-62 melanoma, -6.31% (active). Moreover, the growth was 23.1% in the experiment on LOX IMVI melanoma and 36.6% with SK-MEL-28 melanoma.

In the case of `CC(C)(Sc1cc(C(C)(C)C)c(O)c(C(C)(C)C)c1)Sc1cc(C(C)(C)C)c(OC(=O)CCCC(=O)O)c(C(C)(C)C)c1`, the growth with DU-145 prostate is 59.4%; in the experiment with K-562 leukemia, 41.6%; in the experiment on MALME-3M melanoma, 75.4%; in the experiment on MDA-MB-231 breast, 74.2%; in the experiment on RXF 393 renal it was 73.3%; in the experiment on SF-268 CNS, 63.1%. Moreover, the growth in the experiment with SF-295 CNS is 50.4%; in the experiment on SF-539 CNS, 62.7%; in the experiment with UACC-257 melanoma, 74.6%; with M14 melanoma, 54.6%; in the experiment with HCT-15 colon it was 27.8%; in the experiment on HT29 colon it was 40.8%. In addition, the growth in the experiment with SNB-75 CNS is 112%; with SNB-19 CNS, 57.1%; in the experiment with U251 CNS, 47.1%; with PC-3 prostate, 33.9%; in the experiment on SK-MEL-5 melanoma it was 54.1%; with UACC-62 melanoma, 26.1%. The growth is 59% with LOX IMVI melanoma and 70.6% with SK-MEL-28 melanoma.

On to `CCCCCCC12CCC(=O)N1CCc1cncn12` (stereo not given), for which the growth was 109% in the experiment on DU-145 prostate; 100% in the experiment on K-562 leukemia; 120% in the experiment on MALME-3M melanoma; 110% in the experiment on MDA-MB-231 breast; 92.4% with RXF 393 renal; 120% with SF-268 CNS. For the same compound, the growth with SF-295 CNS was 105%; with SF-539 CNS, 106%; with UACC-257 melanoma, 101%; in the experiment on M14 melanoma it was 113%; in the experiment on HCT-15 colon it was 102%; in the experiment with HT29 colon, 100%. Further, the growth with SNB-75 CNS was 116%; in the experiment on SNB-19 CNS it was 105%; in the experiment on U251 CNS, 100%; in the experiment with PC-3 prostate, 98.3%; in the experiment on SK-MEL-5 melanoma, 99.1%; in the experiment with UACC-62 melanoma, 95.6%. Also, the growth in the experiment on LOX IMVI melanoma was 102%; with SK-MEL-28 melanoma, 112%.

As for `O=C(Nc1ccc(Oc2cccc(F)c2)c(Cl)c1)c1cccnc1`, the growth in the experiment on DU-145 prostate is 21.8%; in the experiment on K-562 leukemia, 16.2%; with MALME-3M melanoma it was 47.2%; in the experiment with MDA-MB-231 breast, 60.2%; with RXF 393 renal, 13.5%; with SF-268 CNS, 53.7%. Moreover, the growth was 40.1% in the experiment on SF-295 CNS; 4.06% (active) with SF-539 CNS; 56.1% with UACC-257 melanoma; 15.9% in the experiment on M14 melanoma; 29.9% in the experiment on HCT-15 colon; 12.7% in the experiment on HT29 colon. Also, the growth is 7.85% (active) with SNB-75 CNS; 42.6% with SNB-19 CNS; 32.5% in the experiment with U251 CNS; 24.6% in the experiment on PC-3 prostate; -24% (active) in the experiment on SK-MEL-5 melanoma; 31.2% in the experiment with UACC-62 melanoma. Also, the values for the growth in the experiment on LOX IMVI melanoma and in the experiment on SK-MEL-28 melanoma were 52.8% and 54%, respectively.

In the case of `c1ccc(Cn2cc3c(c2)-c2oncc2CC3)cc1`, the growth was 19.6% with DU-145 prostate; 13.9% with K-562 leukemia; 86% in the experiment with MALME-3M melanoma; 8.74% (active) in the experiment on MDA-MB-231 breast; 0.371% (active) with RXF 393 renal; 37.2% with SF-268 CNS. Further, the growth with SF-295 CNS was 20.3%; in the experiment on SF-539 CNS, -9.18% (active); in the experiment on UACC-257 melanoma, 82.8%; in the experiment on M14 melanoma it was 19.9%; with HCT-15 colon, 26.2%; in the experiment on HT29 colon, 7.96% (active). Moreover, the growth was 19% in the experiment with SNB-75 CNS; 35.7% with SNB-19 CNS; 28.9% in the experiment on U251 CNS; 31.9% in the experiment with PC-3 prostate; 39.3% in the experiment with SK-MEL-5 melanoma; 23.6% with UACC-62 melanoma. Also, the growth was 45.5% in the experiment on LOX IMVI melanoma and 53.9% in the experiment on SK-MEL-28 melanoma.

`CCN(CC)CCCCCNc1cc(OC(=O)c2ccc(Cl)cc2)cc2cccnc12`: the growth is 114% in the experiment on DU-145 prostate; 75.3% with K-562 leukemia; 61% in the experiment on MALME-3M melanoma; 85.8% with MDA-MB-231 breast; 98.9% in the experiment on RXF 393 renal; 114% with SF-268 CNS. For the same compound, the growth is 120% in the experiment on SF-295 CNS; 104% with SF-539 CNS; 95.9% in the experiment on UACC-257 melanoma; 102% in the experiment on M14 melanoma; 97.7% with HCT-15 colon; 87.6% with HT29 colon. Further, the growth in the experiment with SNB-75 CNS is 89.5%; in the experiment on SNB-19 CNS, 103%; in the experiment with U251 CNS it was 105%; with PC-3 prostate, 88.8%; in the experiment on SK-MEL-5 melanoma it was 105%; in the experiment on UACC-62 melanoma, 98%. Also, the growth in the experiment with LOX IMVI melanoma is 106%; in the experiment with SK-MEL-28 melanoma, 116%.

Regarding `O=C(COc1ccc(-c2nc3cc(Cl)c(Cl)cc3[nH]2)cc1)N=Nc1c(O)[nH]c2ccc(Cl)cc12`, the growth with DU-145 prostate was 74.6%; in the experiment with K-562 leukemia, 5.55% (active); in the experiment on MALME-3M melanoma it was 49.5%; with MDA-MB-231 breast, 76.8%; in the experiment on RXF 393 renal it was 77.6%; in the experiment on SF-268 CNS, 89.4%. Also, the growth is 74.8% in the experiment with SF-295 CNS; 84.2% with SF-539 CNS; 105% in the experiment on UACC-257 melanoma; 66.5% with M14 melanoma; 80.3% in the experiment with HCT-15 colon; 33.4% in the experiment on HT29 colon. Also, the growth was 68.5% with SNB-75 CNS; 56.7% in the experiment on SNB-19 CNS; 34.2% in the experiment with U251 CNS; 61.2% in the experiment on PC-3 prostate; 85.6% in the experiment on SK-MEL-5 melanoma; 91.6% in the experiment on UACC-62 melanoma. The growth with LOX IMVI melanoma was 60.8%; with SK-MEL-28 melanoma, 73.7%.

(Values after PubChem BioAssay (NCI).)
